According to PubChem BioAssay (NCI):
Compounds without any hit were thinned out: in the full panel of roughly 79,000, 15% have a hit. A number with no mark means an inactive call. Active and inactive are the calls of the source. Cut-off read from the data, not from the text of the source: active = growth inhibition above about 70%; inactive = the rest.

Experiments:
[1] = NCI Yeast Anticancer Drug Screen. Data for the rad50 strain (AID 155);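 note: 0% = growth of vehicle-only cultures of the same strain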; details: S. cerevisiae rad50 strain growth inhibition; at 50.0 µM; stronger effect = higher value
Procedure, shortened: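 Relative growth inhibition (compound vs vehicle) was measured in yeast with a defined repair-gene alteration.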

[2] = NCI Yeast Anticancer Drug Screen. Data for the mec2-1 strain (AID 157); details: S. cerevisiae mec2-1 strain, at 50.0 µM, stronger effect = higher value
Procedure, shortened: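 Using mec2-1 yeast: add compound, measure growth, express inhibition versus vehicle-treated cultures.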

[3] = NCI Yeast Anticancer Drug Screen. Data for the sgs1 mgt1 strain (AID 161);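 note: 0% = growth of cultures given vehicle only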; details: S. cerevisiae sgs1 mgt1 strain, at 50.0 µM, stronger effect = higher value
Procedure, shortened: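 Percent growth inhibition was derived by comparing compound-exposed mutant yeast with vehicle-exposed cultures. The strain carries alterations in DNA damage repair.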

[4] = NCI Yeast Anticancer Drug Screen. Data for the cln2 rad14 strain (AID 165);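 note: 0% = growth equal to vehicle treated cultures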; details: S. cerevisiae cln2 rad14 strain, at 50.0 µM, stronger effect = higher value
Procedure, shortened: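 Yeast strain cln2 rad14, bearing defects in cell cycle control and DNA repair, serves as the test system; values reflect growth inhibition compared with vehicle.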

[5] = NCI Yeast Anticancer Drug Screen. Data for the bub3 strain (AID 167); details: S. cerevisiae bub3 mutant strain, at 50.0 µM, stronger effect = higher value
Procedure, shortened: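 Screening used yeast with an engineered genetic alteration affecting cell cycle control. Compound-exposed cultures were compared with vehicle cultures, and reduced growth was taken as inhibition.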

[6] = NCI Yeast Anticancer Drug Screen. Data for the mlh1 rad18 strain (AID 175); details: S. cerevisiae mlh1 rad18 strain growth inhibition; at 50.0 µM; stronger effect = higher value
Procedure, shortened: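 Steps: expose repair-defective yeast to compound; measure growth; express inhibition against vehicle-treated controls.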

Structure (SMILES) | growth inhibition [1] | growth inhibition [2] | growth inhibition [3] | growth inhibition [4] | growth inhibition [5] | growth inhibition [6]
CCOC(=O)C1CSCN1C(C)=O (configuration not stated) | -33.4% | -20.6% | -4.3% | -34.5% | -11.8% | -21.9%
C[N+](C)(C)/N=C/c1ccc(O)c(O)c1 | -48.2% | -23.8% | -15.3% | -16% | -14.9% | -13.8%
Cc1cc2c(c(O)c1-c1c(C)cc(O)c3c1C(=O)C=CC3=O)C(=O)C=CC2=O | -7.1% | -43.4% | -8.5% | -0.2% | -27.9% | -43.2%
C/C=C(/C)C1(O)CCCCC1O (configuration not stated) | -4.2% | 1.15% | 1.2% | -2.7% | -4% | -11.3%
CCOC(=O)C(=N\Nc1ccccc1)/C(C)=N\NC(N)=S | 13.2% | -7.45% | -11.7% | 8.95% | 4.5% | 1.9%
COC(=S)OC1CC(n2cnc3c(N)ncnc32)OC1CO[Si](C)(C)C(C)(C)C (configuration not stated) | -10.2% | -8.25% | 2.55% | -1.2% | 11.1% | 4.9%
O=C(N/N=C/c1ccc(Cl)cc1Cl)c1ccccc1SSc1ccccc1C(=O)N/N=C/c1ccc(Cl)cc1Cl | -19.1% | 1.55% | -5.45% | -8.1% | -9.75% | 19.8%
Cc1cc(Cl)ccc1OCCCC(=O)NC(Cc1ccccc1)C(=O)O (configuration not stated) | 4.85% | 8.95% | -2.15% | 27.5% | -4.2% | 0%
Cc1cc(Br)c(O)c(-c2cscn2)c1 | -17.6% | -34.8% | 11.8% | 28.9% | 16.8% | 3%
O=C(Nc1cc(Cl)c(I)c(Cl)c1)C(F)(F)F | 96.6% (active) | 97.4% (active) | 96.8% (active) | 97% (active) | 79.8% (active) | 97.5% (active)
c1cnn(C23C4C5C6C4C2C6C53)c1 (configuration not stated) | -24.4% | -26.6% | -18.7% | -20.5% | -32.5% | -38.6%
O=c1[nH]c(Nc2cccc(CO)c2)nc2nc[nH]c12 | 5.35% | -11% | -25.8% | 0.9% | -15.7% | -26.4%
CCCCCCCCCC1=C(C#N)C(=O)OCCN1C | -12.9% | -2.7% | 0.05% | -22.1% | -11.4% | 3.6%
Brc1ccc(Br)s1 | -11.2% | -0.1% | -20.4% | -38.3% | 7.5% | 0.4%
CC(=O)OC(CC1(C)C(C)CCC23COC(=O)C2=CCCC31)c1ccoc1 (configuration not stated) | 87.3% (active) | 82.2% (active) | 85.7% (active) | 63.5% | 81.2% (active) | 82% (active)
Cc1ccc(NC(=S)NCC2CCCO2)cc1C (configuration not stated) | 9% | 7.2% | 10.6% | 8.85% | 19.4% | 14.7%
Clc1ccc(-c2ncc(-c3ccccc3)o2)cc1 | 20.8% | -13.7% | -6.75% | 4.2% | 33.6% | -9.9%
O=c1c2c(ccc3ccccc32)oc2ccc3ccccc3c12 | 15% | 1.45% | -5.45% | -45.1% | -7.65% | 16.4%
C1CCCC2(CCC1)OCCO2 | 0.7% | 10.4% | -4.05% | -9.55% | 17.1% | 1.65%

Structure (SMILES) | growth inhibition [1] | growth inhibition [2] | growth inhibition [3] | growth inhibition [4] | growth inhibition [5] | growth inhibition [6]
C#CCOCCCC(=O)O | 6.95% | -8.2% | 0.6% | 0.3% | 16.2% | 11.7%
C[n+]1ccccc1C(O)C(O)c1cccc[n+]1C (configuration not stated) | 6.05% | 1.65% | 8.85% | 23.4% | -8.45% | 9.6%
CCC(C)(O)CCc1ccccc1 (configuration not stated) | -17.5% | -42.6% | -64.2% | 2.55% | -36.3% | -5%
CCOC(=O)c1c(N)n(-c2ccccc2)c(=S)n(-c2ccccc2)c1=O | -17% | -24.4% | -32.5% | 14.6% | -40.2% | -41.4%
COc1cc(CC2c3cccc(Oc4ccc(C)cc4)c3CCN2C)ccc1Oc1ccc(C)cc1 (configuration not stated) | 98% (active) | 98.2% (active) | 98.7% (active) | 96.5% (active) | 97.4% (active) | 98% (active)
COCC(C)(c1cn(C)c2ccccc12)c1cn(C)c2ccccc12 | -2.5% | -19.2% | -11.4% | -17.9% | 5.05% | -10.1%
COc1ccc(-c2cc3cc(Cl)cc(Cl)c3oc2=O)cc1OC | -13.6% | -8.6% | -17.8% | -4.85% | -3.25% | -16.1%
COCc1ccc(C(=O)Nc2c(N)ncnc2N)cc1 | 5.4% | 13.7% | -0.15% | 0.9% | 23.7% | -0.1%
c1c[nH]c(C2Nc3ccccc3CO2)c1 (configuration not stated) | -11.4% | -13.2% | -18.9% | -22.6% | 1.3% | 9.85%
CCCOS(=O)(=O)O | -13.7% | -15.1% | 1.7% | 7% | 6.65% | 15.2%
Cc1cn(CCCn2cnc3c(=O)[nH]cnc32)c(=O)[nH]c1=O | -13.1% | -22.1% | -16.7% | -3.15% | -21.6% | -3.25%
Oc1ccccc1/C=N/Nc1nc(N/N=C/c2ccccc2O)nc(N/N=C/c2ccccc2O)n1 | 25.3% | 20.5% | 27.4% | 16.9% | -6.7% | 15.9%
CCOS(=O)(=O)c1ccc(F)c([N+](=O)[O-])c1 | 7.3% | 5.6% | -1.9% | -47% | 2.65% | -2.1%
CC(=O)CC(=O)N1CCCCCCC1 | -34% | -57.5% | -12.4% | -8.4% | -23.2% | -34.2%
CN1CCCC(NC(c2ccccc2)c2ccccc2)C1 (configuration not stated) | 25.4% | 0.45% | 23.9% | -11.8% | 34.5% | 18.9%
Cc1cc(N(CCC#N)CCC#N)ccc1/C(N=Nc1ccc(Cl)cc1)=N\NC(=O)c1ccccc1 | 1.3% | -2.65% | -0.5% | -10.2% | -7.3% | -31.1%
O=S(=O)(O)c1cc(S(=O)(=O)O)c2c(Nc3ccnc4ccccc34)ccc(S(=O)(=O)O)c2c1 | -8.25% | -1.3% | -19.2% | 3.6% | -8.45% | 13.8%
CC12C(=O)OC(=O)C1C1C=CC2C1 (configuration not stated) | 20.2% | 6.15% | -18.2% | -64.5% | -0.35% | 5.05%
